This is an account of results in PubChem BioAssay.

A short description of test [1]: optical density shifts of acrAB sulA E. coli – strain DRC41, OD650, 48 h, E. coli filamentation inducer project, primary screen (AID 1152).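 Further: E. coli MC1000 strain DRC41 lacking acrAB efflux pump and sulA.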 Particulars: higher = more signal, called active from +8 up or from −8 down.
Test [2] in a line: probe aLefty1 binding on compound microarray – biochemical, small-molecule microarray, 635/667 nm fluorescence, primary screen (AID 1153).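 Further: score merges spot fluorescence with signal-to-noise ratio from the scanned slide images.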 The following applies: higher = more signal.
Test [3] can be described thus: plasmodial surface anion channel blockers, osmotic lysis – cell-based, P. falciparum Indochina, OD700, 1 h, primary screen (AID 1154). Particulars: P. falciparum Indochina infected RBC osmotic lysis, higher = more signal, called active from +8 up or from −8 down.
A short description of test [4]: plasmodial surface anion channel blockers, osmotic lysis – cell-based, P. falciparum Indochina, OD700, 2 h, primary screen (AID 1155).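 Further: lysis reports solute entry through the parasite surface anion channel PSAC.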 The following applies: P. falciparum Indochina infected erythrocytes, higher = more signal, called active from +8 up or from −8 down.
Test [5] in a line: changes in parasitized red cell lysis, either direction – P. falciparum Indochina, OD700, 3 h, PSAC antagonist project, primary screen (AID 1156). The following applies: P. falciparum-infected erythrocytes, osmotic lysis, higher = more signal, called active from +8 up or from −8 down.
The nature of test [6]: plasmodial surface anion channel blockers, osmotic lysis – cell-based, P. falciparum Indochina, OD700, 18 h, primary screen (AID 1157). The following applies: P. falciparum Indochina infected erythrocytes, osmotic lysis OD700, 18 h; higher = more signal, called active from +8 up or from −8 down.
The nature of test [7]: S6 kinase pathway phospho-S6 level changes – cell-based, A549, cytoblot, luminescence, serum-stimulated, primary screen (AID 1158).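 Further: serum-stimulated A549 lung adenocarcinoma cells; signal is phosphorylated S6 detected by cytoblot immunostaining with HRP secondary.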 The following applies: 5 h, higher = more signal.
The target of test [8] is NADPH oxidase 2 (Homo sapiens) (UniProt P04839). The test can be described thus: compounds shifting NOX2 Amplex Red fluorescence – cell-based, HEK293-NOX2, PMA-stimulated, NOX inhibitor project, primary screen (AID 1159). Further: test concentration not given here. The following applies: 45 min, higher = more signal, called active from +8 up or from −8 down.
Sequence of NADPH oxidase 2 (Homo sapiens) (P04839 whole entry, looked up): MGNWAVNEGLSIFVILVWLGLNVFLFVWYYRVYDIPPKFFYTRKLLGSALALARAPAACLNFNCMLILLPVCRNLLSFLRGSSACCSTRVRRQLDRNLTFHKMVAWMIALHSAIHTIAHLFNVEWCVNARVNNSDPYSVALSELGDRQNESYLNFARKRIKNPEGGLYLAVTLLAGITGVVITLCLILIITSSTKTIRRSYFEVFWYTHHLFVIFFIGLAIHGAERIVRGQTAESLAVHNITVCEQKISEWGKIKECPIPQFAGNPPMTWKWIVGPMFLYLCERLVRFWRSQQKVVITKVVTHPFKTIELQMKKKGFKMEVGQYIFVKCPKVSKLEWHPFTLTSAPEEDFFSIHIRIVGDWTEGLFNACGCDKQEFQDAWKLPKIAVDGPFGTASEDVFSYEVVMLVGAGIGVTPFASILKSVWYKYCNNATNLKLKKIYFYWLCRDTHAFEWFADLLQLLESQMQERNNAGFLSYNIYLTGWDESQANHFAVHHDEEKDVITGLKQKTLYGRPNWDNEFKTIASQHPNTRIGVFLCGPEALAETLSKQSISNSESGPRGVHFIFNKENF
In test [9] the target is NADPH oxidase 4 (Homo sapiens) (UniProt Q9NPH5). The test can be described thus: compounds shifting NOX4 Amplex Red fluorescence – cell-based, HEK293-NOX4, tetracycline-induced, NOX inhibitor project, primary screen (AID 1160). The following applies: HEK293-NOX4, Amplex Red H2O2 fluorescence, 45 min; higher = more signal, called active from +8 up or from −8 down.
Sequence of NADPH oxidase 4 (Homo sapiens) (Q9NPH5 whole entry, looked up): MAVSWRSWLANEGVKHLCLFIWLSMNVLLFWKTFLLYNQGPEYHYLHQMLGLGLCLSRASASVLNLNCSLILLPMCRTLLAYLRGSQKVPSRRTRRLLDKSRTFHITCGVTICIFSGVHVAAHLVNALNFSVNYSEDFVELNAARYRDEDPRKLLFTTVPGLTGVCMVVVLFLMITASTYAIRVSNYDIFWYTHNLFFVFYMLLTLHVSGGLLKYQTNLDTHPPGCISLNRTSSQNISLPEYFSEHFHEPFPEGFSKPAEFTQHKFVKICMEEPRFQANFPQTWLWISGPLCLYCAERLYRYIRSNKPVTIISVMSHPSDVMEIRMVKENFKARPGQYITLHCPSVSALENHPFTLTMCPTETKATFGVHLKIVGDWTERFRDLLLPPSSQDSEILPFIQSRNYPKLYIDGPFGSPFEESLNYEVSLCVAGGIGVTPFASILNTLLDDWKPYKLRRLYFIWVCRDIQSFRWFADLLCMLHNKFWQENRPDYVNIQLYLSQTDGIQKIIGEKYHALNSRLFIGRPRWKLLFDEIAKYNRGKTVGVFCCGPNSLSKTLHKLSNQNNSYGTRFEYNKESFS
In test [10] the target is NADPH oxidase 5 (Homo sapiens) (UniProt Q96PH1). Put plainly: compounds shifting NOX5 Amplex Red fluorescence – cell-based, HEK293-NOX5, NOX inhibitor project, primary screen (AID 1161). The following applies: HEK293-NOX5, ionomycin, 45 min, higher = more signal.
Sequence of NADPH oxidase 5 (Homo sapiens) (Q96PH1 whole entry, looked up): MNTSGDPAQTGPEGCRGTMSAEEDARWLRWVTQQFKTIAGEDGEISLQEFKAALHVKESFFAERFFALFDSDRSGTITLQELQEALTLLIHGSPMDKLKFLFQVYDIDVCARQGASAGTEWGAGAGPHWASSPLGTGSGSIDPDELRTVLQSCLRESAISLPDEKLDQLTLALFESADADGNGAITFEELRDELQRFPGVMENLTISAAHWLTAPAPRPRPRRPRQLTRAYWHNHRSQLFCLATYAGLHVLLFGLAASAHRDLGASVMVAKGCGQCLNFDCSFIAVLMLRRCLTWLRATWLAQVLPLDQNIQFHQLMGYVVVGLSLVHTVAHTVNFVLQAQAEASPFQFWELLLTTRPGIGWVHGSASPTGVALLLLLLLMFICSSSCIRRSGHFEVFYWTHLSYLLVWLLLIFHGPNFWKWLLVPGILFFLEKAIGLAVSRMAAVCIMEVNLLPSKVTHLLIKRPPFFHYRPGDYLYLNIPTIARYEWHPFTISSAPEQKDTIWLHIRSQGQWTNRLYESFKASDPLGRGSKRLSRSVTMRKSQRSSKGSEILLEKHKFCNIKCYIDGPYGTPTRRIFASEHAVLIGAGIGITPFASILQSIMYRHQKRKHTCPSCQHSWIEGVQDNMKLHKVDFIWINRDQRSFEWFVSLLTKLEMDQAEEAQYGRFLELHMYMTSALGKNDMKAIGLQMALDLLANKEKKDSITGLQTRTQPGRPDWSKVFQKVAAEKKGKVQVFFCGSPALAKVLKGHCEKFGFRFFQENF

Activity calls are given as the source filed them.

`CN(C)CCCC[C@@H]1NC(=O)[C@@H]2C[C@H](C(=O)O)[C@H](c3cccc(OCCO)c3)N2C1=O`: the z-score in test [1] is 0.408 (inactive); in [3], 2.07 (inactive); in test [4], 0.2 (inactive); in test [5], -0.725 (inactive); in test [6] it was -0.0176 (inactive); in [7], -0.564. The values for the z-score in [8], in test [9] and in test [10] were 1.11 (inactive), 0.306 (inactive) and 1.18, respectively. The compound also yielded a composite z-score in [2] of -0.147.
`CCOC(=O)C1=CC[C@@H](c2ccccc2)N(S(=O)(=O)c2ccc(C)cc2)[C@H]1c1cccc(OC)c1`: the z-score is -0.999 (inactive) in [1]; 0.792 (inactive) in [3]; 0.779 (inactive) in test [4]; -0.422 (inactive) in test [5]; 0.385 (inactive) in [6]; -0.245 in test [7]. Also, the z-score was 0.537 (inactive) in [8], 0.489 (inactive) in test [9] and 0.732 in test [10]. In test [2], this compound gave a composite z-score of 0.535.
In the case of `CC1(C)C(=O)C(c2ccccc2)=C2CN3C(=O)N(CCc4ccccc4)C(=O)C3(Cc3ccc(F)cc3)C=C21` (stereo not given), the z-score is -2.48 (inactive) in test [1]; 2.94 (inactive) in test [3]; 0.371 (inactive) in test [4]; 1.8 (inactive) in test [5]; 0.765 (inactive) in [6]; -0.16 in test [7]. In addition, the z-score in test [8] is -0.952 (inactive); in test [9] it was -4.15 (inactive); in test [10], -3.9. In test [2], this compound yielded a composite z-score of 0.595.
With `O=C1C2C=CC(C(O)c3ccc4c(c3)OCO4)N(Nc3ccccc3)C2C(=O)N1c1ccccc1` (stereo not given), the z-score was -1.27 (inactive) in [1]; 0.805 (inactive) in test [3]; 0.384 (inactive) in [4]; 1.15 (inactive) in test [5]; 1.39 (inactive) in test [6]; -0.777 in [7]. In addition, the z-score was -0.279 (inactive) in test [8], 0.756 (inactive) in test [9] and -1.12 in test [10]. In [2], this compound displayed a composite z-score of 0.065.
Take `CCOC(=O)C=Cc1cc(F)ccc1O`: the z-score in test [1] was -1.38 (inactive); in test [3], 16.6 (active); in test [4], -0.347 (inactive); in test [5] it was 0.782 (inactive); in test [6], -1.23 (inactive); in test [7], 0.684. Also, the z-score was -4.77 (inactive) in test [8], -3.25 (inactive) in test [9] and -4.14 in [10]. The composite z-score in [2] was found to be 0.0355.
`CN1C(=O)C2C(C1=O)C1C=C(CCCO)C2C(C2CC2)N1Cc1cc2c(cc1Br)OCO2` (stereo not given): the z-score in test [1] is -0.541 (inactive); in test [3] it was 3.48 (inactive); in test [4] it was 0.68 (inactive); in [5], 0.3 (inactive); in test [6], 0.307 (inactive); in test [7], -0.188. In addition, the z-score in test [8] is -0.84 (inactive); in test [9], -0.389 (inactive); in test [10], -0.349. This compound also registered a composite z-score in [2] of 0.0041.
Take `COc1ccc(C(=O)Nc2cccc(CN3C(=O)[C@]4(O[C@H](CCn5cc([C@H](O)c6ccccc6)nn5)[C@@H]([Si](C)(C)c5ccc(OC)cc5)[C@@H]4C)c4ccccc43)c2)cc1`: the z-score is 0.959 (inactive) in test [1]; 1.23 (inactive) in [3]; 0.0918 (inactive) in test [4]; 1.82 (inactive) in test [5]; -0.209 (inactive) in test [6]; 0.871 in test [7]. Besides, the z-score was -0.498 (inactive) in test [8], 0.245 (inactive) in [9] and -0.305 in test [10]. The composite z-score in test [2] worked out at 0.051.
Consider `CCCC=C(CCC)[C@@H](NC(=O)CCc1ccccc1)c1ccc(C(F)(F)F)cc1`, for which the z-score in [1] was -1.56 (inactive); in test [3] it was 1.71 (inactive); in [4] it was 0.542 (inactive); in test [5], 1.8 (inactive); in test [6] it was 1.01 (inactive); in [7] it was 0.697. For the same compound, the results for the z-score in test [8], in test [9] and in test [10] were -0.975 (inactive), -1.6 (inactive) and 2.78, respectively. The compound also showed a composite z-score in test [2] of 0.73.
Take `COc1cc2c(cc1OC)CN(C(=O)[C@@H]1[C@H]3C(=O)O[C@H](c4ccccc4)[C@H](c4ccccc4)N3[C@H](c3ccc(O)cc3)[C@@]13C(=O)Nc1ccc(C#CCCO)cc13)CC2`: the z-score in test [1] is -0.0186 (inactive); in [3], 0.125 (inactive); in test [4], 0.448 (inactive); in [5], 1.16 (inactive); in test [6], 0.165 (inactive); in [7], -0.42. The figures for the z-score in [8], in test [9] and in test [10] were 0.777 (inactive), 0.152 (inactive) and 0.532, respectively. The same compound registered a composite z-score in test [2] of -0.149.
In the case of `CC(C)CNC(=O)[C@@]1(C)c2ccccc2C(=O)N(Cc2cc(C(F)(F)F)cc(C(F)(F)F)c2)[C@H]1c1ccc(CO)cc1`, the z-score in test [1] is 0.516 (inactive); in [3] it was 7.12 (inactive); in [4], 1.13 (inactive); in test [5], 2.06 (inactive); in test [6], 0.428 (inactive); in test [7] it was -0.404. Further, the z-score was -0.766 (inactive) in test [8], 0.596 (inactive) in test [9] and 0.821 in test [10]. The composite z-score in [2] was -0.101.
